Assay outcomes (PubChem BioAssay)
The list is not random: actives were taken first. Their share in the collection is about 7.3%.
SMN2 splice up = enhancers of SMN2 splice variant expression; HEK293 SMN2-luciferase splicing reporter, luminescence, 30-36 h; Potency, µM (titrated, usually from 46.1 µM), for inactives: top-dose activity change, positive = activation, actives largely listed as activators; 210,000 tested, 2.8% active; AID 1458; note: % of control where 0% means no effect; nearly all actives have a fitted effect of over 55% in size
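qHTS luciferase splicing reporter: luminescence rises when SMN2 exon 7 is included in transfected HEK293 cells. Compound exposure lasted 30-36 h at 37C, with 4.5 mM final sodium butyrate as control, followed by a ONE-Glo read.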
KinaseGlo FLuc = Kinase-Glo luciferase inhibition (counter-screen). Q27757. Kinase-Glo luciferase, ATP luminescence, 8 min. Potency, µM (series often up to 38.3 µM), for inactives: at the highest dose activity change, negative = inhibition, usual class: inhibitors. 200,000 tested, 0.28% active; note: % is set by controls: 0 for no effect and ±100 for the full control effect; nearly all actives have a fitted effect of over 60% in size
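Light output from Kinase-Glo luciferase with luciferin and 10 uM ATP in 50 mM imidazole pH 7.2, KCl, MgCl2, Tween 20, BSA; compound pin-delivered, 8-min ambient incubation, then luminescence read.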
NPC1 prom act = NPC1 promoter activation; Huh7 NPC1 promoter luciferase reporter, 24 h; Potency, µM (titrated, usually from 9.22 µM), without a hit: at the top dose activation, usual class: activators; 320,000 tested, 2.4% active; note: % of control where 0% means no effect; nearly all actives have a fitted effect of over 60% in size
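Luminescence from an NPC1 promoter-driven luciferase reporter in stably transfected Huh7 cells was measured after 24 h compound treatment at 37 °C, followed by 10 min ambient incubation with luciferase detection reagent.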
Rab9 prom act = activates the Rab9 promoter | Huh7 Rab9 promoter-luciferase reporter, luminescence, 24 h | Potency, µM (doses to about 9.22 µM), for the others: at the highest dose activation, negative = inhibition, actives largely listed as activators | 320,000 tested, 2.8% active; note: % of control where 0% means no effect; nearly all actives have a fitted effect of over 60% in size
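Luminescence read-out: Huh7 cells stably expressing Rab9-luciferase, treated 24 h with compound at 37 °C, then lysed with luciferase reagent for 10 min at ambient before reading.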
FLuc counter = counter-screen for miR-21 project: firefly luciferase inhibitors or activators | purified FLuc, Km substrates, luminescence inhibition | Potency, µM (highest dose often 57.5 µM), for the others: top-dose activity change, negative = inhibition, hits mostly inhibitors | 360,000 tested, 6.9% active;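 note: plate controls were vehicle for no effect and reference inhibitor for full effect; nearly all actives have a fitted effect of over 55% in size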
Target sequence (P08659 whole entry, looked up): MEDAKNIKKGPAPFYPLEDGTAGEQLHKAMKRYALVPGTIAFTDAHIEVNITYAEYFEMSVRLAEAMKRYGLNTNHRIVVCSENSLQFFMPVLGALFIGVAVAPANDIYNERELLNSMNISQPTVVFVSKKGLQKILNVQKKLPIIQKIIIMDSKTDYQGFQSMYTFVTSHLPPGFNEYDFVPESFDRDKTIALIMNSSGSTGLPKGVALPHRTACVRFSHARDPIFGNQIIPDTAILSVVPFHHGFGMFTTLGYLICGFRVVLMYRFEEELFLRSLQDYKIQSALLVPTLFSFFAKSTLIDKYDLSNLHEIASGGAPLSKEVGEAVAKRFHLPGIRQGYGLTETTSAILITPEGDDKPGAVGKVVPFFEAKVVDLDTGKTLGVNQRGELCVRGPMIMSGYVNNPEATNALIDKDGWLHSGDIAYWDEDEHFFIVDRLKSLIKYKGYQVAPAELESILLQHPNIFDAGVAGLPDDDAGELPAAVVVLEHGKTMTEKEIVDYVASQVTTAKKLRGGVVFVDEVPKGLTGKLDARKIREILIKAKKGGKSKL
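Purified P. pyralis luciferase (10nM final) with 10uM D-luciferin and 10uM ATP (Km levels) in 50mM Tris acetate pH 7.5, 10mM Mg acetate, 0.01% Tween-20, 0.05% BSA; qHTS 6-point titration, ~60 µM downward; luminescence read.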
ELG1 genotoxic = induces genotoxicity in HEK293T cells with luciferase-tagged ELG1. HEK293T ELG1-luciferase reporter, luminescence, 16 h. Potency, µM (titrated, usually from 46 µM), for inactives: at the highest dose activity change, positive = activation, usual class: activators. 330,000 tested, 1.3% active. AID 504466; note: % of control where 0% means no effect; nearly all actives have a fitted effect of over 60% in size
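Genotoxicity was scored as increased ELG1-luciferase reporter signal, measured by ONE-Glo luminescence (30 min, room temperature). Compound or vehicle exposure of the HEK293T reporter cells lasted 16 hr at 37°C.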
An asterisk follows results filed as active; [ ] = remark or other dose. Calls come from the whole dose curve; as a rule, active = well fitted curve in the direction sought with a large enough effect; inconclusive = small, poorly fitted or top-dose-only effect, or another doubt; inactive = no such curve, though single readings can be large; an effect the other way counts as inactive or inconclusive. Potency is the fitted concentration of half-maximal effect.

How did O=C(Nc1ncc([N+](=O)[O-])s1)c1ccccc1Br do in these assays?
NPC1 prom act: 3.5µM*; Rab9 prom act: inconclusive; FLuc counter: inconclusive; ELG1 genotoxic: 8%

How did Cc1c(Cl)cccc1NC(=O)c1ccc2c(c1)CCN2S(=O)(=O)c1ccccc1 do in these assays?
SMN2 splice up: -3%; FLuc counter: 4%

Results for Cn1c2ccccc2c(=O)c2cc(C#CC3(O)CCCCC3)ccc21 ?
NPC1 prom act: inconclusive; Rab9 prom act: inconclusive; FLuc counter: 0.076µM*; ELG1 genotoxic: 0.12µM*

How did O=C(COC(=O)c1cc(=O)[nH]c2ccccc12)c1cccs1 do in these assays?
KinaseGlo FLuc: -4%; NPC1 prom act: -2%; Rab9 prom act: -7%; FLuc counter: 12µM*; ELG1 genotoxic: -2%

What do the screens show for `O=C(CSc1ccc(-c2ccc(Cl)cc2)nn1)N1CCCc2ccccc21`?
SMN2 splice up: -27%; KinaseGlo FLuc: 4%; NPC1 prom act: -2%; Rab9 prom act: 4%; FLuc counter: 15µM*; ELG1 genotoxic: -4%

Results for COc1cccc(/C=N/NC(=S)Nc2cccc(C(=O)O)c2)c1O ?
SMN2 splice up: 16µM*; KinaseGlo FLuc: 0%; NPC1 prom act: -3%; Rab9 prom act: -6%; FLuc counter: 0.19µM*; ELG1 genotoxic: 2%

Results for O=C(Nc1ccc(C(=O)N2CCCCC2)cc1)Nc1cccc(Cl)c1 ?
NPC1 prom act: 4µM*; Rab9 prom act: 3.2µM*; FLuc counter: 11µM*; ELG1 genotoxic: 13%

How did C#C[C@]1(O)CC[C@H]2[C@H]3CCC4=Cc5oncc5C[C@]4(C)[C@@H]3CC[C@]21C do in these assays?
KinaseGlo FLuc: 0%

Results for COc1ccc(Cl)cc1C(=O)Nc1ccc2nc3n(c(=O)c2c1)CCCC3 ?
NPC1 prom act: -1%; Rab9 prom act: 6%; FLuc counter: -14%; ELG1 genotoxic: -2%

Results for CCOc1cccc(C(=O)NC(=S)Nc2ccccc2)c1 ?
SMN2 splice up: 11µM*; KinaseGlo FLuc: 1%; NPC1 prom act: inconclusive; Rab9 prom act: inconclusive; FLuc counter: 6.7µM*; ELG1 genotoxic: inconclusive

How did COC(=O)c1ccc(NC(=O)c2ccc3nccnc3c2)cc1 do in these assays?
NPC1 prom act: 2%; Rab9 prom act: 2%; FLuc counter: inconclusive; ELG1 genotoxic: -7%

How did C/C(=N\NC(=O)c1ccccc1F)c1cccc(NC(=O)c2ccc(C)cc2)c1 do in these assays?
NPC1 prom act: inconclusive; Rab9 prom act: inconclusive; FLuc counter: 2.4µM*; ELG1 genotoxic: inconclusive

Results for Cc1ccc(N2C(=O)c3ccc(N)cc3C2=O)cc1C ?
SMN2 splice up: 14%; KinaseGlo FLuc: 0%; NPC1 prom act: 2.5µM*; Rab9 prom act: 4µM*; FLuc counter: 11µM*; ELG1 genotoxic: inconclusive

How did O=C(CSc1nc(-c2ccc(Cl)cc2)cs1)Nc1cccc([N+](=O)[O-])c1 do in these assays?
SMN2 splice up: -60%; KinaseGlo FLuc: 1%; NPC1 prom act: 2%; Rab9 prom act: -7%; FLuc counter: 9.5µM*; ELG1 genotoxic: 1%

How did COc1ccc(C(=O)c2oc3ccccc3c2NC(=O)c2cc(=O)c3ccc(C)cc3o2)cc1Cl do in these assays?
SMN2 splice up: -3%; FLuc counter: -3%

Results for O=C(Nc1ccc(N2CCOCC2)cc1)c1cccnc1 ?
SMN2 splice up: inconclusive; KinaseGlo FLuc: -11%; NPC1 prom act: 22%; Rab9 prom act: 16%; FLuc counter: inconclusive; ELG1 genotoxic: 14%

What do the screens show for `Cc1ccc(C2CC(c3ccco3)n3ncnc3N2)cc1` (configuration not stated)?
SMN2 splice up: -3%; KinaseGlo FLuc: 2%; NPC1 prom act: 4%; Rab9 prom act: -9%; FLuc counter: -4%; ELG1 genotoxic: -1%

What do the screens show for `CC(=O)O[C@H]1CC2(C)[C@@H](C[C@@H](O)[C@H]3[C@@]4(C)CC[C@@H](O)[C@@H](C)[C@@H]4CC[C@@]32C)C1=C(CCC=C(C)C)C(=O)O` (some centres not stated)?
SMN2 splice up: 7%; KinaseGlo FLuc: 0%; NPC1 prom act: 2%[46.1 µM]; Rab9 prom act: -8%[46.1 µM]

What do the screens show for `Cc1ccc(C2Nc3cc(C)c(C)cc3-n3c(-c4ccccc4)c4c(=O)n(C)c(=O)n(C)c4c32)o1` (configuration not stated)?
FLuc counter: -11%
